{"source": "the supplement of paper PMC4466140", "data": [{"target": "AgAbp1", "experiment": "SPOT peptide array binding signal intensity (averaged, normalized) (arbitrary units (background-subtracted, floor 0; scale differs between SH3 domains)); higher = stronger binding of the SH3 domain to the peptide", "in_short": "(§1)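 GST-SH3 fusions from four yeast species, purified on glutathione Sepharose, were incubated at 10 μg/ml overnight at 4°C on membranes of synthetic 15-mer peptides in which cysteines were replaced with serines. Binding signal is the normalized, background-subtracted spot intensity averaged over replicates, in domain-specific arbitrary units.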", "values": [{"binder": "VRVKKRPLIRPLNSS", "SPOT peptide array binding signal intensity": 450}]}, {"target": "AgBbc1", "experiment": "SPOT peptide array binding signal intensity (averaged, normalized) (arbitrary units (background-subtracted, floor 0; scale differs between SH3 domains)); higher = stronger binding of the SH3 domain to the peptide", "in_short": "as §1", "values": [{"binder": "VRVKKRPLIRPLNSS", "SPOT peptide array binding signal intensity": 184}]}, {"target": "AgBem1-D1", "experiment": "SPOT peptide array binding signal intensity (averaged, normalized) (arbitrary units (background-subtracted, floor 0; scale differs between SH3 domains)); higher = stronger binding of the SH3 domain to the peptide", "in_short": "as §1", "values": [{"binder": "VRVKKRPLIRPLNSS", "SPOT peptide array binding signal intensity": 244}]}, {"target": "AgBzz1-D1", "experiment": "SPOT peptide array binding signal intensity (averaged, normalized) (arbitrary units (background-subtracted, floor 0; scale differs between SH3 domains)); higher = stronger binding of the SH3 domain to the peptide", "in_short": "as §1", "values": [{"binder": "VRVKKRPLIRPLNSS", "SPOT peptide array binding signal intensity": 6.5}]}, {"target": "AgBzz1-D2", "experiment": "SPOT peptide array binding signal intensity (averaged, normalized) (arbitrary units (background-subtracted, floor 0; scale differs between SH3 domains)); higher = stronger binding of the SH3 domain to the peptide", "in_short": "as §1", "values": [{"binder": "VRVKKRPLIRPLNSS", "SPOT peptide array binding signal intensity": 215}]}, {"target": "AgCyk3", "experiment": "SPOT peptide array binding signal intensity (averaged, normalized) (arbitrary units (background-subtracted, floor 0; scale differs between SH3 domains)); higher = stronger binding of the SH3 domain to the peptide", "in_short": "as §1", "values": [{"binder": "VRVKKRPLIRPLNSS", "SPOT peptide array binding signal intensity": 6}]}, {"target": "AgFus1", "experiment": "SPOT peptide array binding signal intensity (averaged, normalized) (arbitrary units (background-subtracted, floor 0; scale differs between SH3 domains)); higher = stronger binding of the SH3 domain to the peptide", "in_short": "as §1", "values": [{"binder": "VRVKKRPLIRPLNSS", "SPOT peptide array binding signal intensity": 223}]}, {"target": "AgHof1", "experiment": "SPOT peptide array binding signal intensity (averaged, normalized) (arbitrary units (background-subtracted, floor 0; scale differs between SH3 domains)); higher = stronger binding of the SH3 domain to the peptide", "in_short": "as §1", "values": [{"binder": "VRVKKRPLIRPLNSS", "SPOT peptide array binding signal intensity": 48.5}]}, {"target": "AgHse1", "experiment": "SPOT peptide array binding signal intensity (averaged, normalized) (arbitrary units (background-subtracted, floor 0; scale differs between SH3 domains)); higher = stronger binding of the SH3 domain to the peptide", "in_short": "as §1", "values": [{"binder": "VRVKKRPLIRPLNSS", "SPOT peptide array binding signal intensity": 646}]}, {"target": "AgLsb1", "experiment": "SPOT peptide array binding signal intensity (averaged, normalized) (arbitrary units (background-subtracted, floor 0; scale differs between SH3 domains)); higher = stronger binding of the SH3 domain to the peptide", "in_short": "as §1", "values": [{"binder": "VRVKKRPLIRPLNSS", "SPOT peptide array binding signal intensity": 2.5}]}, {"target": "AgLsb4", "experiment": "SPOT peptide array binding signal intensity (averaged, normalized) (arbitrary units (background-subtracted, floor 0; scale differs between SH3 domains)); higher = stronger binding of the SH3 domain to the peptide", "in_short": "as §1", "values": [{"binder": "VRVKKRPLIRPLNSS", "SPOT peptide array binding signal intensity": 81}]}, {"target": "AgMyo5", "experiment": "SPOT peptide array binding signal intensity (averaged, normalized) (arbitrary units (background-subtracted, floor 0; scale differs between SH3 domains)); higher = stronger binding of the SH3 domain to the peptide", "in_short": "as §1", "values": [{"binder": "VRVKKRPLIRPLNSS", "SPOT peptide array binding signal intensity": 0.5}]}, {"target": "AgNbp2", "experiment": "SPOT peptide array binding signal intensity (averaged, normalized) (arbitrary units (background-subtracted, floor 0; scale differs between SH3 domains)); higher = stronger binding of the SH3 domain to the peptide", "in_short": "as §1", "values": [{"binder": "VRVKKRPLIRPLNSS", "SPOT peptide array binding signal intensity": 220}]}, {"target": "AgRvs167", "experiment": "SPOT peptide array binding signal intensity (averaged, normalized) (arbitrary units (background-subtracted, floor 0; scale differs between SH3 domains)); higher = stronger binding of the SH3 domain to the peptide", "in_short": "as §1", "values": [{"binder": "VRVKKRPLIRPLNSS", "SPOT peptide array binding signal intensity": 2.33}]}, {"target": "AgSho1", "experiment": "SPOT peptide array binding signal intensity (averaged, normalized) (arbitrary units (background-subtracted, floor 0; scale differs between SH3 domains)); higher = stronger binding of the SH3 domain to the peptide", "in_short": "as §1", "values": [{"binder": "VRVKKRPLIRPLNSS", "SPOT peptide array binding signal intensity": 53}]}, {"target": "AgSla1-D1-D2", "experiment": "SPOT peptide array binding signal intensity (averaged, normalized) (arbitrary units (background-subtracted, floor 0; scale differs between SH3 domains)); higher = stronger binding of the SH3 domain to the peptide", "in_short": "as §1", "values": [{"binder": "VRVKKRPLIRPLNSS", "SPOT peptide array binding signal intensity": 442}]}, {"target": "AgSla1-D3", "experiment": "SPOT peptide array binding signal intensity (averaged, normalized) (arbitrary units (background-subtracted, floor 0; scale differs between SH3 domains)); higher = stronger binding of the SH3 domain to the peptide", "in_short": "as §1", "values": [{"binder": "VRVKKRPLIRPLNSS", "SPOT peptide array binding signal intensity": 12.8}]}, {"target": "CaAbp1-D1", "experiment": "SPOT peptide array binding signal intensity (averaged, normalized) (arbitrary units (background-subtracted, floor 0; scale differs between SH3 domains)); higher = stronger binding of the SH3 domain to the peptide", "in_short": "as §1", "values": [{"binder": "VRVKKRPLIRPLNSS", "SPOT peptide array binding signal intensity": 1520}]}, {"target": "CaAbp1-D2", "experiment": "SPOT peptide array binding signal intensity (averaged, normalized) (arbitrary units (background-subtracted, floor 0; scale differs between SH3 domains)); higher = stronger binding of the SH3 domain to the peptide", "in_short": "as §1", "values": [{"binder": "VRVKKRPLIRPLNSS", "SPOT peptide array binding signal intensity": 1190}]}, {"target": "CaBbc1", "experiment": "SPOT peptide array binding signal intensity (averaged, normalized) (arbitrary units (background-subtracted, floor 0; scale differs between SH3 domains)); higher = stronger binding of the SH3 domain to the peptide", "in_short": "as §1", "values": [{"binder": "VRVKKRPLIRPLNSS", "SPOT peptide array binding signal intensity": 278}]}, {"target": "CaBem1-D1", "experiment": "SPOT peptide array binding signal intensity (averaged, normalized) (arbitrary units (background-subtracted, floor 0; scale differs between SH3 domains)); higher = stronger binding of the SH3 domain to the peptide", "in_short": "as §1", "values": [{"binder": "VRVKKRPLIRPLNSS", "SPOT peptide array binding signal intensity": 378}]}, {"target": "CaBzz1-D1", "experiment": "SPOT peptide array binding signal intensity (averaged, normalized) (arbitrary units (background-subtracted, floor 0; scale differs between SH3 domains)); higher = stronger binding of the SH3 domain to the peptide", "in_short": "as §1", "values": [{"binder": "VRVKKRPLIRPLNSS", "SPOT peptide array binding signal intensity": 153}]}, {"target": "CaBzz1-D2", "experiment": "SPOT peptide array binding signal intensity (averaged, normalized) (arbitrary units (background-subtracted, floor 0; scale differs between SH3 domains)); higher = stronger binding of the SH3 domain to the peptide", "in_short": "as §1", "values": [{"binder": "VRVKKRPLIRPLNSS", "SPOT peptide array binding signal intensity": 101}]}, {"target": "CaCyk3", "experiment": "SPOT peptide array binding signal intensity (averaged, normalized) (arbitrary units (background-subtracted, floor 0; scale differs between SH3 domains)); higher = stronger binding of the SH3 domain to the peptide", "in_short": "as §1", "values": [{"binder": "VRVKKRPLIRPLNSS", "SPOT peptide array binding signal intensity": 132}]}, {"target": "CaFus1", "experiment": "SPOT peptide array binding signal intensity (averaged, normalized) (arbitrary units (background-subtracted, floor 0; scale differs between SH3 domains)); higher = stronger binding of the SH3 domain to the peptide", "in_short": "as §1", "values": [{"binder": "VRVKKRPLIRPLNSS", "SPOT peptide array binding signal intensity": 381}]}, {"target": "CaHof1", "experiment": "SPOT peptide array binding signal intensity (averaged, normalized) (arbitrary units (background-subtracted, floor 0; scale differs between SH3 domains)); higher = stronger binding of the SH3 domain to the peptide", "in_short": "as §1", "values": [{"binder": "VRVKKRPLIRPLNSS", "SPOT peptide array binding signal intensity": 1}]}, {"target": "CaHse1", "experiment": "SPOT peptide array binding signal intensity (averaged, normalized) (arbitrary units (background-subtracted, floor 0; scale differs between SH3 domains)); higher = stronger binding of the SH3 domain to the peptide", "in_short": "as §1", "values": [{"binder": "VRVKKRPLIRPLNSS", "SPOT peptide array binding signal intensity": 15}]}, {"target": "CaLsb1", "experiment": "SPOT peptide array binding signal intensity (averaged, normalized) (arbitrary units (background-subtracted, floor 0; scale differs between SH3 domains)); higher = stronger binding of the SH3 domain to the peptide", "in_short": "as §1", "values": [{"binder": "VRVKKRPLIRPLNSS", "SPOT peptide array binding signal intensity": 2}]}, {"target": "CaLsb4", "experiment": "SPOT peptide array binding signal intensity (averaged, normalized) (arbitrary units (background-subtracted, floor 0; scale differs between SH3 domains)); higher = stronger binding of the SH3 domain to the peptide", "in_short": "as §1", "values": [{"binder": "VRVKKRPLIRPLNSS", "SPOT peptide array binding signal intensity": 104}]}, {"target": "CaMyo5", "experiment": "SPOT peptide array binding signal intensity (averaged, normalized) (arbitrary units (background-subtracted, floor 0; scale differs between SH3 domains)); higher = stronger binding of the SH3 domain to the peptide", "in_short": "as §1", "values": [{"binder": "VRVKKRPLIRPLNSS", "SPOT peptide array binding signal intensity": 1.5}]}]}
